According to PubChem BioAssay (Tox21):
Records with an inconclusive call do not appear. Activity calls are given as the source filed them. Unless noted, calls follow the shape of the full dose curve.

Assays:
[1] = target: Estrogen receptor (Homo sapiens) (UniProt P03372); assay: qHTS assay to identify small molecule agonists of the estrogen receptor alpha (ER-alpha) signaling pathway in the presence of an antagonist (AID 1259383); also: top concentration of the series differs between compounds; nearly all actives have a fitted effect of over 15% in size
Summary of the method: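 Cells are hormone-deprived for 5 days (charcoal-stripped FBS, no phenol red), plated for 24hr, spiked with 10.0nM ICI-182,780, then dosed at 15 concentrations. After 22hr at 37C, ONE-Glo luminescence reports ERE-luciferase activity.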

[2] = qHTS assay to identify small molecule agonists or antagonists of the thyroid stimulating hormone receptor (TSHR) signaling pathway - wild type cell line counter screen (AID 1259384)
Summary of the method: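 Counter screen in untransfected Hek293: compounds (15-point titration, triplicate) plus phosphodiesterase inhibitor Ro20-1724 added after 18 h plating; 30 min RT. Intracellular cAMP via competitive d2/cryptate immunoassay, 1 h incubation.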

[3] = target: Thyrotropin receptor (Homo sapiens) (UniProt P16473); assay: qHTS assay to identify small molecule antagonists of the thyroid stimulating hormone receptor (TSHR) signaling pathway (AID 1259385); also: nearly all actives have a fitted effect of over 20% in size
Summary of the method: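 Antagonist mode: compound-treated TSHR-expressing HEK293 cells were stimulated with 1.5 ng/mL TSH (final) in presence of Ro20-1724 for 30 min at RT. HTRF cAMP detection after 1 h; each compound tested at 15 concentrations, triplicate.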

[4] = qHTS assay to identify small molecule agonists of the estrogen receptor alpha (ER-alpha) signaling pathway in the presence of an antagonist - cell viability counter screen (AID 1259386; active = well fitted curve in the direction sought with a large enough effect in the repeat runs; an effect the other way counts as inactive or inconclusive;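 also: series mostly up to about 92 µM; cells exposed to compounds for 22 h at 37 °C before the viability read; nearly all actives have a fitted effect of over 30% in size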)
Summary of the method: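 Cells are starved of estrogens for 5 days in charcoal-stripped serum, seeded for 24hr and co-treated with ICI-182,780 (10.0nM final) and test compounds. After 22hr at 37C, viability is read as CellTiter-Fluor fluorescence.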

[5] = target: Progesterone receptor (Homo sapiens) (UniProt P06401); assay: qHTS assay to identify small molecule agonists of the progesterone receptor (PR) signaling pathway (AID 1346784); also: nearly all actives have a fitted effect of over 30% in size
Summary of the method: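 HEK 293T PR-UAS-bla reporter cells, 2% charcoal-stripped FBS; 6 hr settle at 37C/5% CO2, compound (DMSO) 16 hr, LiveBLAzer B/G FRET substrate 2 hr RT, fluorescence intensity read.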

[6] = target: Progesterone receptor (Homo sapiens) (UniProt P06401); assay: qHTS assay to identify small molecule antagonists of the progesterone receptor (PR) signaling pathway (AID 1346795; active = well fitted inhibition curve with a large enough effect in the signal ratio in the repeat runs, not every such curve was filed as active; the % refers to the signal ratio)
Summary of the method: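 Beta-lactamase reporter, HEK293T PR-UAS-bla line; 2% charcoal-stripped FBS; 6 hr pre-incubation, 37C/5% CO2. Compound + R5020 1 nM final, 16 hr. LiveBLAzer B/G FRET substrate, 2 hr RT; fluorescence intensity read.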

[7] = qHTS assay to identify small molecule antagonists of the progesterone receptor (PR) signaling pathway - cell viability counter screen (AID 1346798; active = well fitted curve in the direction sought with a large enough effect in the repeat runs; an effect the other way counts as inactive or inconclusive; also: series mostly up to about 92 µM; nearly all actives have a fitted effect of over 50% in size)
Summary of the method: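 Luminescence readout (CellTiter-Glo, 30 min, RT) of viability in PR-UAS-bla HEK293T cells exposed to compound and R5020 agonist for 16 hr at 37C, 5% CO2; run in the same wells as the beta-lactamase reporter read.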

[8] = qHTS assay to identify small molecule agonists of the progesterone receptor (PR) signaling pathway - cell viability counter screen (AID 1346799); also: nearly all actives have a fitted effect of over 45% in size
Summary of the method: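 HEK293T PR-UAS-bla, 3,000 cells/well, 2% charcoal-stripped FBS; 6 h settle, compound 16 h at 37C/5% CO2; LiveBLAzer 2 h RT, then CellTiter-Glo 30 min RT, luminescence read.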

[9] = qHTS assay to identify small molecule antagonists of the TGF-beta/Smad signaling pathway - cell viability counter screen (AID 1346824; active = well fitted curve in the direction sought with a large enough effect in the repeat runs; an effect the other way counts as inactive or inconclusive; also: nearly all actives have a fitted effect of over 50% in size)
Summary of the method: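 Cytotoxicity counter-screen run in the same wells as the beta-lactamase Smad reporter read: CellTiter-Glo luminescence after 30 min at room temperature. HEK 293T SBE-bla cells had 5 hr compound exposure at 37 C with TGF-beta1 (0.25 ng/mL stock).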

[10] = qHTS assay to identify small molecule agonists of the TGF-beta/Smad signaling pathway - cell viability counter screen (AID 1346829; active = well fitted curve in the direction sought with a large enough effect in the repeat runs; an effect the other way counts as inactive or inconclusive; also: top concentration of the series differs between compounds; nearly all actives have a fitted effect of over 45% in size)
Summary of the method: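 Here the cytotoxicity of library compounds is measured in SBE-bla HEK 293T cells treated for 5 hr, using CellTiter-Glo added to wells already read for the beta-lactamase reporter.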
% is scaled to controls: 0 for no effect and ±100 for the full control effect.

Progesterone receptor (Homo sapiens), sequence (P06401 whole entry, looked up): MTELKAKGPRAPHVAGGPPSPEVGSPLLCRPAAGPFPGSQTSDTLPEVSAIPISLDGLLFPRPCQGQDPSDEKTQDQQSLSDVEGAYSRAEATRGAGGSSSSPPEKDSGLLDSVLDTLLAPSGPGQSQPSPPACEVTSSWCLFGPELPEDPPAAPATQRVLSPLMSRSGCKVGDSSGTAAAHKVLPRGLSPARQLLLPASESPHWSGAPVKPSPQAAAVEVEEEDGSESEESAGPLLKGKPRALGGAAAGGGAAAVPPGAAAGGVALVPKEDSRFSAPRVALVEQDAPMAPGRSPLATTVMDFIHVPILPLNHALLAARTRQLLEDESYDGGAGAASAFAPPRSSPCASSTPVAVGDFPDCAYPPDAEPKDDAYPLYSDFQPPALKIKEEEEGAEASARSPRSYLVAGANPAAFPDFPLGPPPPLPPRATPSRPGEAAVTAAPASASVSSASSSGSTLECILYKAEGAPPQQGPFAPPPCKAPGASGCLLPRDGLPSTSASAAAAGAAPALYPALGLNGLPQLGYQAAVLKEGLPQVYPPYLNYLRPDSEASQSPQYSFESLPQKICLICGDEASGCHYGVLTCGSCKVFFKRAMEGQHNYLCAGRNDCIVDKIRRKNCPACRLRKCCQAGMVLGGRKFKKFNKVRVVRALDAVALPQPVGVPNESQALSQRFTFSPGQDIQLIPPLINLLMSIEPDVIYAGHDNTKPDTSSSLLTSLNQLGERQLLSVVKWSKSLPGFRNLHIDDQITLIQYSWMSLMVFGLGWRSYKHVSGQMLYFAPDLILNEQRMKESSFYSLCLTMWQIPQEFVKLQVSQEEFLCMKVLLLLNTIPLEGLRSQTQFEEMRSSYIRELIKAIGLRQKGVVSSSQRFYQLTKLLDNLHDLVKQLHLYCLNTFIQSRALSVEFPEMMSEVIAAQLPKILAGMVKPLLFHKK
Estrogen receptor (Homo sapiens), sequence (P03372 whole entry, looked up): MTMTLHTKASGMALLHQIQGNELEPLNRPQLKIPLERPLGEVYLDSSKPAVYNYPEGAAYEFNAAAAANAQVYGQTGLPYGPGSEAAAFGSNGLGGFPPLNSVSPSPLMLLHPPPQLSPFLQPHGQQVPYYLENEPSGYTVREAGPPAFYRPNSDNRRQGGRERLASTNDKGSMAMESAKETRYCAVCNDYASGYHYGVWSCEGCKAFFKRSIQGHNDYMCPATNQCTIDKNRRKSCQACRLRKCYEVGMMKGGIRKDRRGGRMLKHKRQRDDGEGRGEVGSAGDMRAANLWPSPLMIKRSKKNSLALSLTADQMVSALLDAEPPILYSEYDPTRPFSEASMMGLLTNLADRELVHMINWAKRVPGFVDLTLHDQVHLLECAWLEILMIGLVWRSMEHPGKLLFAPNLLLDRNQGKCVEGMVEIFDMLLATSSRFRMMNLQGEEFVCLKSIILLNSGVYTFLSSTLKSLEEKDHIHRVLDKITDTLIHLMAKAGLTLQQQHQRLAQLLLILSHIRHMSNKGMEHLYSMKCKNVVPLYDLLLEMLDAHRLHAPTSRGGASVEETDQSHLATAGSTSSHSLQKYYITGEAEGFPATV
Thyrotropin receptor (Homo sapiens), sequence (P16473 whole entry, looked up): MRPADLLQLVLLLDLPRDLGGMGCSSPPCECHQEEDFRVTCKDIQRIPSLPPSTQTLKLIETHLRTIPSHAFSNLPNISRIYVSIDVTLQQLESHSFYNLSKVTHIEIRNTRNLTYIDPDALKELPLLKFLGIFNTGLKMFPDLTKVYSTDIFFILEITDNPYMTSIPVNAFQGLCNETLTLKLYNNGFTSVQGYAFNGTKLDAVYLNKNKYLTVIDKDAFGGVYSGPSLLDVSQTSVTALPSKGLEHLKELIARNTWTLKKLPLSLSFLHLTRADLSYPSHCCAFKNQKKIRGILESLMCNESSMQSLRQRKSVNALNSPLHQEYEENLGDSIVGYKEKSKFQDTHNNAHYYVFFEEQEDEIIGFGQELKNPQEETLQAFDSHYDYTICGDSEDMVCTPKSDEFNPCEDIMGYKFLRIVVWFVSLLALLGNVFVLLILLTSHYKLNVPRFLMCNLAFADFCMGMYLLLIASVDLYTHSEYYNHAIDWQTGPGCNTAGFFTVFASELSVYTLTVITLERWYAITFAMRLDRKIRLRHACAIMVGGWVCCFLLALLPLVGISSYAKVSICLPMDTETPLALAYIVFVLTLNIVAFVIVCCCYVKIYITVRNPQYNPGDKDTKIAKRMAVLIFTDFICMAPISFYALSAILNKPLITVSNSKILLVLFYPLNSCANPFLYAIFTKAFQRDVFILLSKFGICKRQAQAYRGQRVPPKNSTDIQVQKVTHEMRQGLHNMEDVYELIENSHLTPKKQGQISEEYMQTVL

CCOc1cccc(N)c1
inactive: Potency [1] | outcome [2] | outcome [3] | outcome [4] | Potency [5] | Potency [6] | outcome [7] | outcome [8] | outcome [9] | outcome [10]

OC[C@H]1O[C@@H](O[C@@H]2[C@@H](CO)O[C@](O)(CO)[C@H]2O)[C@H](O)[C@@H](O)[C@H]1O
inactive: Potency [1] | outcome [2] | outcome [3] | outcome [4] | Potency [5] | Potency [6] | outcome [7] | outcome [8] | outcome [9] | outcome [10]

COC(=O)CCCCC(CCSS/C(CCO)=C(\C)N(C=O)Cc1cnc(C)nc1N)SC(C)=O (configuration not stated)
inactive: Potency [1] | outcome [2] | outcome [3] | outcome [4] | Potency [5] | Potency [6] | outcome [7] | outcome [8] | outcome [9] | outcome [10]

COc1ccc2c(c1)c1c3n2CCN(C)C3=NCC1
inactive: Potency [1] | outcome [2] | outcome [3] | outcome [4] | Potency [5] | Potency [6] | outcome [7] | outcome [8] | outcome [9] | outcome [10]

O=C(CCCl)NCCc1ccccc1
inactive: Potency [1] | outcome [2] | outcome [3] | outcome [4] | Potency [5] | Potency [6] | outcome [7] | outcome [8] | outcome [9] | outcome [10]

COCCc1ccccn1
inactive: Potency [1] | outcome [2] | outcome [3] | outcome [4] | Potency [5] | Potency [6] | outcome [7] | outcome [8] | outcome [9] | outcome [10]

C=CCCCC
inactive: Potency [1] | outcome [2] | outcome [3] | outcome [4] | Potency [5] | Potency [6] | outcome [7] | outcome [8] | outcome [9] | outcome [10]

CCC/C=C(\C=O)CC
inactive: Potency [1] | outcome [2] | outcome [3] | outcome [4] | Potency [5] | Potency [6] | outcome [7] | outcome [8] | outcome [9] | outcome [10]

COC(C)(OC)OC
inactive: Potency [1] | outcome [2] | outcome [3] | outcome [4] | Potency [5] | Potency [6] | outcome [7] | outcome [8] | outcome [9] | outcome [10]

CCOC(=O)CC1(C)OCC(C)O1 (configuration not stated)
inactive: Potency [1] | outcome [2] | outcome [3] | outcome [4] | Potency [5] | Potency [6] | outcome [7] | outcome [8] | outcome [9] | outcome [10]

CC(=O)CCc1ccc(OC(C)=O)cc1
inactive: Potency [1] | outcome [2] | outcome [3] | outcome [4] | Potency [5] | Potency [6] | outcome [7] | outcome [8] | outcome [9] | outcome [10]

CCCCOCCOC(=O)COc1ccc(Cl)cc1Cl
inactive: Potency [1] | outcome [2] | outcome [3] | outcome [4] | Potency [5] | Potency [6] | outcome [7] | outcome [8] | outcome [9] | outcome [10]

O=C(Cn1ccnc1[N+](=O)[O-])NCc1ccccc1
inactive: Potency [1] | outcome [2] | outcome [3] | outcome [4] | Potency [5] | Potency [6] | outcome [7] | outcome [8] | outcome [9] | outcome [10]

[O]=[Mo](=[O])=[O]
inactive: activation [1] -1.83% [at 19 µM] | cAMP activity change [2] -1.05% [at 18.9 µM] | activity change, negative = inhibition [3] 4.59% [at 19 µM] | activity change, negative = cytotoxicity [4] -0.317% [at 19 µM] | activation [5] 1.92% [at 19 µM] | activity change, negative = inhibition [6] 2.07% [at 18.9 µM] | activity change, negative = cytotoxicity [7] 2.8% [at 18.9 µM] | activity change, negative = cytotoxicity [8] 7.88% [at 19 µM] | viability change, negative = cytotoxic [9] 0.506% [at 15.8 µM] | activity change, negative = cytotoxicity [10] 7.35% [at 15.8 µM]

CCOc1ccccc1OCC1CNCCO1 (configuration not stated)
inactive: Potency [1] | outcome [2] | outcome [3] | outcome [4] | Potency [5] | Potency [6] | outcome [7] | outcome [8] | outcome [9] | outcome [10]

CC(C)C1OCCN1CCOC(=O)NCCCCCCNC(=O)OCCN1CCOC1C(C)C (configuration not stated)
inactive: Potency [1] | outcome [2] | outcome [3] | outcome [4] | Potency [5] | outcome [7] | outcome [8] | outcome [9]

C/C(=C1\CCOC(=O)S1)N(C=O)Cc1cnc(C)nc1N
inactive: Potency [1] | outcome [2] | outcome [3] | outcome [4] | Potency [5] | Potency [6] | outcome [7] | outcome [8] | outcome [9] | outcome [10]

CC(=O)OCC(=O)Nc1cc(C#N)cc(NC(=O)COC(C)=O)c1Cl
inactive: Potency [1] | outcome [2] | outcome [3] | outcome [4] | Potency [5] | outcome [7] | outcome [8] | outcome [9] | outcome [10]

CO[C@@]1(NC(=O)Cc2cccs2)C(=O)N2C(C(=O)O)=C(COC(N)=O)CS[C@@H]21
inactive: Potency [1] | outcome [2] | outcome [3] | outcome [4] | Potency [5] | outcome [7] | outcome [8] | outcome [9] | outcome [10]

COc1cc(OC)nc(O[C@H](C(=O)O)C(OC)(c2ccccc2)c2ccccc2)n1
inactive: Potency [1] | outcome [2] | outcome [3] | outcome [4] | Potency [5] | outcome [8] | outcome [9] | outcome [10]

CCN1CCCC1CN (configuration not stated)
inactive: Potency [1] | outcome [2] | outcome [3] | outcome [4] | Potency [5] | Potency [6] | outcome [7] | outcome [9] | outcome [10]

OC1(c2ccc(Cl)cc2)CCNCC1
inactive: Potency [1] | outcome [2] | outcome [3] | outcome [4] | Potency [5] | Potency [6] | outcome [7] | outcome [9] | outcome [10]
